Measured values as given in PubChem BioAssay (NCATS).
Results filed as inconclusive are left out. A call without a number means that no potency is given here. Unmarked numbers belong to inactive results. The source made the active and inactive calls. Calls come from the whole dose curve; as a rule, active = well fitted activation curve with a large enough effect; inconclusive = small, poorly fitted or top-dose-only effect; inactive = flat fitted curve, though single readings scatter.

Assay: Primary redox qHTS assay for identification of artifact compounds. (AID 1845223)
Conditions: Amplex Red/HRP redox cycling with DTT, fluorescence; series mostly up to 53.8 µM
From the text: PI: Alexander Tropsha Ph.D.
UNC Eshelman School of Pharmacy
University of North Carolina, Chapel Hill, North Carolina
Hits from high-throughput screening (HTS) of chemical libraries are often false positives due to their interference with the assay detection technology. In response to this problem, we generated the largest publicly available library of chemical liabilities and developed a free webtool to predict HTS artifacts, both of which are described herein. More specifically, we generated, curated, and integrated HTS datasets for thiol reactivity, redox activity, and luciferase (firefly and nano) activity. Using these curated datasets, we developed and validated several Quantitative Structure-Interference Relationship (QSIR) models to predict nuisance behavior. […] These models were employed for virtual profiling of the National Center for Advancing Translational Science's (NCATS) in-house library, and 256 compounds for each assay were selected for the experimental validation of nuisance behavior. The BA for these external predictions ranged from 58 to 78% for compounds within the applicability domains of the models. […] The models developed in this study, along with aggregation models previously developed by our group (SCAM Detective) were implemented in "Liability Predictor," an online tool which may be used as part of chemical library design or for triaging HTS hits. Both the models and the curated datasets are publicly available at https://liability.mml.unc.edu/.
SEQUENCE No. (e.g., 1, 2, 3, etc.); […] (e.g., Cells, Incubation, Reagent, etc.); VALUE; DESCRIPTION.
1; Reagent; 3 uL; Amplex Red and HRP mixture.
2; Compounds and control; 16 nL; Kalypsis pin tool (Wako USA) equipped with a 1536-well pin head. […]
6; Detection; Fluorescence, ViewLux microplate reader, 525 nm excitation, 598 nm emission.
NOTES (numbers refer to Sequence numbers above)
1. 3 uL of a mixture containing Amplex Red (25 uM final concentration) and horseradish peroxidase (HRP; 250 mU/mL final concentration) in assay buffer (HBSS) was dispensed into all wells of a 1536-well assay plate (solid-bottom black plate; Greiner Bio One, Monroe, NC).
2. A Wako Pin-tool (Wako Automation, Richmond, VA) was used to transfer 16 nL of compounds (consisting of 7-plates in qHTS format, final concentration range 18.3 nM to 114 uM) or control DA3003 (final concentration range 1.22 nM to 40 uM).
3. 15 min. incubation at room temperature protected from light.
4. 1 uL of DTT (prepared fresh; final concentration 250 uM) was dispensed for a final assay volume of 4 uL.
5. Plates were centrifuged (121xg, 15 seconds) and incubated for 30 minutes at room temperature protected from light.
6. Samples were read for fluorescence (Ex/Em = 525(20)/598(25) nm) on a ViewLux CCD imager (PerkinElmer). Data were normalized to DMSO (0% activity) and DA3003 (10 uM final concentration; 100% activity) and the resulting percent inhibition data were fitted to a 4-parameter Hill equation using NCATS in-house software.

Structure (SMILES)	Potency	redox activity (% of DA3003)
COc1ccc2c3ccnc4ccc(=O)n(c2c1)c43	inactive	–
C=C(C)C(=O)O[C@H]1[C@H]2C(=C)C(=O)O[C@@H]2C[C@@H](C)[C@@H]2O[C@@H]2C(=O)[C@](C)(O)[C@@H]1OC(C)=O	inactive	–
CC1CCC(n2c3cnccc3c3cnc(Nc4ccc5c(n4)CCN(C(=O)CO)C5)nc32)CC1 (stereo not given)	inactive	–
CCCCOc1ccc(-c2cncc(C(=O)NCc3cccnc3N3CCOCC3)c2)cc1Cl	inactive	–
CC1CCN(c2cc(NC(=O)c3ccccc3)ncn2)CC1	inactive	–
Cc1ccc(C2(COC(=O)C(C)C)CO2)c(OC(=O)C(C)C)c1 (stereo not given)	inactive	–
Cc1cc(N=Nc2ccc(S(=O)(=O)Nc3ccccn3)cc2)c(N)cc1O	inactive	–
CCCCn1c(-c2ccccc2)nc(-c2ccccc2)c1CN(Cc1ccc2c(c1)OCO2)Cc1ccc2c(c1)OCO2	inactive	–
CN(Cc1ccc(C(=O)O)cc1)c1ccc(OCc2c(-c3c(Cl)cccc3Cl)noc2C2CC2)nc1C(F)(F)F	inactive	–
Cc1nnsc1C(=O)Nc1ccc(-n2nc(C(F)(F)F)cc2C(F)(F)F)cc1	inactive	–
Cc1ccc(C(=O)N2CCN(c3ccc([N+](=O)[O-])cc3)CC2)cc1Cl	inactive	–
Cc1ccn(-c2cc(Cl)ccc2[C@@H](Oc2cc(-c3ccc(C[C@H](N)C(=O)O)cc3)nc(N)n2)C(F)(F)F)n1	inactive	–
COc1cc(O)c(C(=O)CCc2ccc(O)cc2)c(O[C@@H]2O[C@H](CO)[C@@H](O)[C@H](O)[C@H]2O)c1	inactive	–
OCC(Cc1ccccc1)Nc1nc(Oc2ccc3c(c2)CCC3)nc2c1ncn2Cc1ccc(-c2ccccc2)cc1 (stereo not given)	inactive	–
N#C[C@@H]1C[C@@H]2C[C@@H]2N1C(=O)[C@@H](N)C12CC3CC(CC(O)(C3)C1)C2	inactive	–
CC(=O)c1c(OCCN2CCCCC2)c(OCCC(C)c2ccc(F)cc2)c2oc(C)nc2c1C (stereo not given)	inactive	–
CC1=CC(=O)[C@@]2(C(C)C)C[C@@H]12	inactive	–
CN(C)CCCNc1nc(CN2CCN(C(c3ccc(Cl)cc3)c3ccc(Cl)cc3)CC2)nc2ccccc12	inactive	–
C[C@@H](O[C@H]1OCCN(Cc2n[nH]nc2CN(C)C)[C@H]1c1ccc(F)cc1)c1cc(C(F)(F)F)cc(C(F)(F)F)c1	inactive	–
COc1cccc(NC[C@@H](O)Cn2c3ccc(Br)cc3c3cc(Br)ccc32)c1	inactive	–

Structure (SMILES)	Potency	redox activity (% of DA3003)
N#CCC(C1CCCC1)n1cc(-c2ncnc3[nH]ccc23)cn1 (stereo not given)	inactive	–
CC(CCC1(O)OC2CC3C4CC=C5CC(O[C@@H]6O[C@H](CO)[C@@H](O[C@@H]7O[C@H](CO)[C@@H](O)[C@H](O)[C@H]7O)[C@H](O)[C@H]6O[C@@H]6O[C@@H](C)[C@H](O)[C@@H](O)[C@H]6O)CCC5(C)C4CCC3(C)C2C1C)CO[C@@H]1O[C@H](CO)[C@@H](O)[C@H](O)[C@H]1O (stereo not given in full)	–	5.01% [at 11.5 µM]
Cc1cc2nc(NCCCO)n(CC(=O)c3cc(C(C)(C)C)c(O)c(C(C)(C)C)c3)c2cc1C	inactive	–
COc1cc2ncnc(Nc3ccc(Oc4ccccc4)cc3)c2cc1OC	inactive	–
CC1(C)CC23[C@@H]4CC(=O)[C@@H]2COC(=O)[C@@H]3CC[C@H]41	inactive	–
Cc1ccc2c(Nc3ccc(Cl)cc3)nccc2c1Nc1ncccc1-c1ncnc2nc[nH]c12	inactive	–
CC1(CO)CCCC2(C)C1C(OC(=O)c1ccccc1)C=C1C(=O)OCC12O (stereo not given)	inactive	–
COc1cc(N2CCN(C)CC2)ccc1Nc1nccc(-c2cn(C)c3cnccc23)n1	inactive	–
C/C=C/CC(C)C(O)C1C(=O)NC(CC)C(=O)N(C)CC(=O)N(C)C(CC(C)C)C(=O)NC(C(C)C)C(=O)N(C)C(CC(C)C)C(=O)NC(C)C(=O)NC(C)C(=O)N(C)C(CC(C)C)C(=O)N(C)C(CC(C)C)C(=O)N(C)C(C(C)C)C(=O)N1C (stereo not given)	inactive	–
C[C@H](NC(=O)C(C)(C)Oc1ccc(C(F)(F)F)cn1)[C@@H](Cc1ccc(Cl)cc1)c1cccc(C#N)c1	inactive	–
CCCc1c(C(C)C)nc(C(C)C)c([C@@H](C)O)c1-c1ccc(F)cc1O	inactive	–
Fc1ccc(C2CCNC[C@H]2COc2ccc3c(c2)OCO3)cc1 (stereo not given in full)	inactive	–
CC(=O)Nc1ccc(C(=O)Nc2ccccc2N)cc1	inactive	–
C=C(C)C(=O)OC1[C@@H]2C(=C)C(=O)O[C@@H]2C[C@@H](C)[C@@H]2C=CC(=O)[C@@]12C (stereo not given in full)	inactive	–
O=C(Nc1ccc(F)cc1)N1CCc2ccccc2C1c1ccc(C(F)(F)F)cc1 (stereo not given)	inactive	–
COc1ccc(CNC(=O)Nc2ncc([N+](=O)[O-])s2)cc1	inactive	–
CCN(CC)Cc1cccc(/C=C/c2nc3ccc(F)cc3c(=O)n2-c2ccccc2Cl)n1	inactive	–
CC/C(=C(\c1ccc(O)cc1)c1ccc(OCCNC)cc1)c1ccccc1	inactive	–
CN[C@@H]1[C@@H](O)[C@@H](O[C@@H]2[C@@H](O)[C@H](O[C@H]3O[C@@H]([C@@H](C)NC)CC[C@H]3N)[C@@H](N)C[C@H]2N)OC[C@]1(C)O	inactive	–
CCC[C@@H](NC(=O)N1C(=O)C(CC)(CC)[C@@H]1Oc1ccc(C(=O)N2CCN(C)CC2)cc1)c1ccc2c(c1)OCO2	inactive	–
